# Bioassay records from PubChem.
# A selection: hits, their analogues and other compounds. The true share with any hit is near 1.3%.
# BRCA1 expr act = qHTS Assay to Identify Small Molecule Activators of BRCA1 Expression; MCF7-BRCA1-FFLuc reporter, luminescence, 48 h; response scale: scaled: vehicle 0%, 10 µM genistein 100%; Potency, µM (top dose mostly 46.1 µM), hits mostly activators; 380,000 tested, 1.1% active; AID 624202, 2012; also: nearly all actives have a fitted effect of over 80% in size
#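 MCF7-BRCA1-FFLuc cells, 2000/well in phenol-red-free MEM, attached 2 h then treated 48 h at 37 C. Luciferase luminescence read 15 min after reagent; normalized to genistein maximum activation (10microM) and DMSO, concentration-response fitted.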
# BCR signal inh = qHTS Assay to Find Inhibitors of Chronic Active B-Cell Receptor Signaling; ABC-DLBCL IkBa-CBG/CBR reporter, luminescence ratio, 4 h; Potency, µM (highest dose often 46.1 µM), usual class: inhibitors; 340,000 tested, 0.05% active; AID 493014, 2011; active = well fitted inhibition curve with a large enough effect in the signal ratio, with a control signal flat, not every such curve was filed as active; inconclusive = small, poorly fitted or top-dose-only effect, or effect the other way, or a change in a side signal; the % refers to the signal ratio
#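 Doxycycline induced both beetle luciferases in TMD8 lymphoma cells; IKK-driven degradation limits the IkappaBalpha-fused green signal, while red luminescence normalises for cell number and nonspecific effects. Compounds tested up to 46 uM, 4 hrs.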
# TCR act = Activators of T cell receptors: qHTS campaign. primary human leukocytes, anti-CD3, IL-2 HTRF, 48 h. 330,000 tested, under 10 active. Potency, µM (series often up to 9.22 µM), usual class: activators
#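 TCR engagement came from a-CD3 beads alone, with compounds added to primary human leukocytes for 48 hr. Secreted IL-2 bridged europium cryptate- and d2-labelled anti-IL-2 antibodies, giving FRET emission at 665nm after 320nm excitation.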
# IL-2 act = qHTS of IL-2 Activators; IL-2 activation reporter assay, cell-based qHTS; stimulated with anti-CD3/CD4/CD28 beads; in transgenic mouse T cells; activation, % (series mostly up to about 46 µM); 360,000 tested, 0.065% active; in the data active = activation above about 50%; inconclusive = mostly about 30% to 49%
#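 First, unstimulated transgenic mouse T cells were exposed to compound for 60 min. Next, anti-CD3/anti-CD4-coated beads with anti-CD28 were added. Finally, after 18 h at 37 degrees C, EGFP and DsRed were imaged.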
# Mito fusion yeast = qHTS Assay for Small Molecule Inhibitors of Mitochondrial Division or Activators of Mitochondrial Fusion. 320,000 tested, 0.23% active. Potency, µM (doses to about 46.1 µM), usual class: activators. S. cerevisiae fusion-defective mutant growth rescue, CellTiterGlo 48 h; also: nearly all actives have a fitted effect of over 45% in size
#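 Compounds are tested for their ability to restore growth of mitochondrial fusion-defective yeast strains at non-permissive 37C in YPEG medium over 48 hours. Viability is quantified by luciferase luminescence.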
# PTHR1 agonist = qHTS for PTHR1 Agonists: Primary Screen. HEK293 GP2 PTHR1 cells, GloSensor cAMP luminescence, 1 h. Potency, µM (top dose mostly 115 µM), hits mostly activators. 410,000 tested, 0.075% active. AID 743266, 2014; also: nearly all actives have a fitted effect of over 55% in size
# Target sequence (Q03431 whole entry, looked up): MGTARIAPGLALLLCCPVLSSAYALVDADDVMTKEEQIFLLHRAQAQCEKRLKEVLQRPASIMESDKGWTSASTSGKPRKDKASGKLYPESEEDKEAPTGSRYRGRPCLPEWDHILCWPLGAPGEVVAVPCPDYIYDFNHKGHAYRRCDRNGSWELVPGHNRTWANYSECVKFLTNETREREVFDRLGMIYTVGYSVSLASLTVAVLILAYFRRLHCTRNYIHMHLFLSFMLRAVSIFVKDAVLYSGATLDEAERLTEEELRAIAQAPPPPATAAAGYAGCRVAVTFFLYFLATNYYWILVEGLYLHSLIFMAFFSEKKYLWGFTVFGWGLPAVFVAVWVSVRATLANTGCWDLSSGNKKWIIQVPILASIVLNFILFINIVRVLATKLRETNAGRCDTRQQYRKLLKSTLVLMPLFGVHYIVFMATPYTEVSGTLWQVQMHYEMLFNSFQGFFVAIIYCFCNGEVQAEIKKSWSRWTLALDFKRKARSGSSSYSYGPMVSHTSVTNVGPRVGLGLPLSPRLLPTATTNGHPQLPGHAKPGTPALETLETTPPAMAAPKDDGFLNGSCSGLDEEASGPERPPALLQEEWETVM
#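 HEK-293-derived GP2 cells expressing PTHR1 and a GloSensor cAMP reporter, 3,000/well, plated overnight, given luciferin plus IBMX (each 0.5 mM as added) for 1 h at 37 °C, then compound for 1 h at 37 °C. Luminescence was read after 15 min at room temperature.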
# Hits are given with their value; 0 = inactive; ? = inconclusive; - = no result shown. Unless noted, calls follow the shape of the dose curve; as a rule, active = well fitted curve in the direction sought with a large enough effect; inconclusive = small, poorly fitted or top-dose-only effect, or another doubt; inactive = no such curve, though single readings can be large; an effect the other way counts as inactive or inconclusive.
SMILES,BRCA1 expr act,BCR signal inh,TCR act,IL-2 act,Mito fusion yeast,PTHR1 agonist
O=C(Nc1ccc2c(c1)OCO2)Nc1ccccn1,2.51µM,0,0,0,0,0
CCOc1ccc(NC(=O)c2ccc(NC(=O)CCS(=O)(=O)c3cccs3)cc2)cc1,-,-,-,-,-,0
O=C(c1cc(COc2ccc(F)cc2Cl)on1)N1CCc2ccccc2C1,0,?,0,0,0,0
CN(C)c1ccc(/C=N\Nc2ccc([N+](=O)[O-])cc2[N+](=O)[O-])cc1Br,0,-,-,-,-,-
CCCCN(CCCC)c1ccc(/C=C2\C=Cc3ccccc32)cc1,0,-,-,-,-,-
O=C(Nc1ccon1)c1cc2c(s1)CCCCCC2,10µM,?,0,0,0,0
COC(=O)c1nn(-c2ccc(OC)cc2)c(=O)cc1O,0,0,0,0,1.6µM,0
Cc1ccc(Cc2nc(-c3ccccn3)no2)cc1,2.2µM,?,0,0,0,0
O=C(c1ccc([N+](=O)[O-])cc1)n1nc(-c2ccccc2)nc1NCc1ccccc1,0,?,0,0,0,0
O=C(Nc1ccccc1)c1ccc(-c2ccc(Br)cc2)o1,0,?,0,0,16µM,0
Cc1ccc(NC(=O)CCCC2CCCCC2)c(O)c1,13µM,0,0,0,0,0
CCN(CC)CCCNC(=O)c1ccc2c(=O)n(CCc3ccccc3)c(=O)[nH]c2c1,0,-,-,-,-,0
N#Cc1c(-c2cccs2)nc(SCc2ccc(Cl)cc2)[nH]c1=O,0,?,0,0,0,0
Cn1c(N2CCN(S(=O)(=O)c3ccc(F)cc3)CC2)nc2ccccc21,0,0,0,0,11.2µM,0
CC(=O)Nc1ccc(C(=O)OCc2ccc(F)cc2Cl)cc1,0,?,0,0,12.6µM,0
CC(=O)NC1=NN(C(C)=O)C(c2ccco2)S1 (stereo not drawn),0,0,0,0,0,0
CNC(=O)c1sc2nc(-c3ccc(OC)cc3)cn2c1C,?,?,0,0,0,0
Cc1ccc(C(=O)c2cc3ccccc3o2)cc1,?,0,0,0,0,0
COc1ccc2cc([S+]([O-])Cc3ncc(C)c(OC)c3C)nc2c1,-,-,-,-,0,-
COc1ccccc1NC(=O)C(C)OC(=O)CCCc1c[nH]c2ccccc12 (stereo not drawn),0,0,0,0,0,0
CC(C)(C)n1ncc2c(=O)n(CC(=O)Nc3ccc(Cl)cc3)cnc21,0,0,0,0,0,0
Fc1cccc2sc(Nc3nc4cc5c(cc4s3)OCCO5)nc12,0,0,0,0,11µM,0
Cc1ccc(-c2noc(CN3CCOCC3)n2)cc1,?,0,0,0,0,0
O=C(NNC(=O)c1ccccc1F)c1cccs1,5.6µM,?,0,0,0,0
CC(OC(=O)[C@@H]1CCCN1C(=O)c1cccs1)C(=O)Nc1cccc([N+](=O)[O-])c1 (stereo partly drawn),0,0,0,0,-,0
SMILES,BRCA1 expr act,BCR signal inh,TCR act,IL-2 act,Mito fusion yeast,PTHR1 agonist
CC(C)[C@H](NS(=O)(=O)c1ccccc1)C(=O)OCC(=O)Nc1ccccc1Sc1ccccc1,0,0,0,0,22.4µM,0
O=C(Nc1ccc2c(c1)OCO2)Nc1ccc(F)cc1F,3.16µM,?,0,0,0,0
O=C(Nc1ccccc1F)Nc1ccccc1F,5µM,?,0,0,0,0
Cc1onc(-c2ccccc2)c1C(=O)N/N=C/c1ccc([N+](=O)[O-])s1,0,?,0,0,11.2µM,0
COc1ccc2cc(C(=O)N3CCN(C)CC3)[nH]c2c1,0,?,0,0,0,?
CC(C)(C)C(=O)/C=c1\s/c(=C\c2ccc(-c3ccc([N+](=O)[O-])cc3)o2)c(=O)n1CC(=O)NC(N)=O,0,?,0,164,0,0
O=[N+]([O-])c1ccc2c(c1)C=C/C2=C/c1ccccc1,0,-,-,-,-,-
CCc1ccc(Nc2cnn(-c3nc4ccccc4s3)c(=O)c2Cl)cc1,0,?,0,0,11.2µM,0
CN(C)C(=O)COc1ccccc1C(=O)OCC(=O)Nc1ccc(Oc2ccc(Br)cc2)cc1,0,-,-,-,-,-
